Compound activity from PubChem BioAssay.
Shiga toxin inh = inhibitors of Shiga toxin in Vero cells; 290,000 compounds, 9.2% hits; Vero cells, Shiga toxin protein synthesis inhibition reporter; AID 2315; inhibition, % at 38.7 µM; in the data active = inhibition mostly above about 28%, no sharp cut-off; inactive = mostly below about 43%
NS1 function inh = blocks influenza NS1 protein function | AID 2326 | Potency, µM (titrated, usually from 46.1 µM) | 270,000 compounds, 0.4% hits; note: actives are rising curves; nearly all actives have a fitted effect of over 50% in size
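Read-out: OD600 growth recovery of NS1-expressing budding yeast. Cells grown overnight at 30C in -URA glucose medium, washed, resuspended and diluted 1:100 in 2% galactose assay medium, pH 6.0. Same strain lacking NS1 served as positive control.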
SARS PLpro yeast = SARS-CoV PLP inhibition in yeast. S. cerevisiae expressing SARS-CoV PLpro, growth rescue. Potency, µM (highest dose often 32.9 µM), actives largely listed as activators. 330,000 compounds, 0.19% hits; note: nearly all actives have a fitted effect of over 55% in size
Pf growth 96h = inhibits malaria parasite growth, 96 h. 320,000 compounds, 6.9% hits. P. falciparum luciferase reporter growth, 96 h. Potency, µM (top dose mostly 28.7 µM), usual class: inhibitors; active = well fitted inhibition curve with a large enough effect; inconclusive = small, poorly fitted or top-dose-only effect, or another doubt; inactive = no such curve, though single readings can be large or run the other way
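Readout is luminescence from an integrated firefly luciferase in P. falciparum. Red cells, 2% hematocrit and 0.05% parasitemia final, were cultured with compound through two parasite generations (96 hours) at 37 C, 5% CO2.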
Cycloheximide cs = affects cycloheximide protein synthesis inhibition readout, counter-screen | cell reporter, cycloheximide protein synthesis inhibition counterscreen | max response, % | 300,000 compounds, 12% hits; in the data active = max response mostly above about 13%, no sharp cut-off; inactive = mostly below about 14%; note: read at 38.3 µM for the half of the compounds with a filed dose
Pf growth 48h = P. falciparum growth inhibition at 48 hours (one generation) | 310,000 compounds, 5.9% hits | Potency, µM (series often up to 28.7 µM), hits mostly inhibitors | P. falciparum luciferase growth in erythrocytes, 48 h; active = well fitted inhibition curve with a large enough effect; inconclusive = small, poorly fitted or top-dose-only effect, or another doubt; inactive = no such curve, though single readings can be large or run the other way
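Growth was read as firefly luciferase luminescence after a 48 h, 37 C, 5% CO2 exposure of compounds to reporter-bearing P. falciparum cultures (0.1% parasitemia, 2% hematocrit final) in Albumax-supplemented RPMI 1640.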
Numbers stand for hits; . = inactive; ? = inconclusive; / = not tested or not shown; [ ] = another dose, or the depositor's remark. This is a sample that favours compounds with a hit; in the whole collection about 21% have one here. Unless noted, calls come from the whole dose curve.

SMILES	Shiga toxin inh	NS1 function inh	SARS PLpro yeast	Pf growth 96h	Cycloheximide cs	Pf growth 48h
C=CCC[C@@H](Cc1ccc(F)cc1)C(=O)OC[C@@H](Cc1ccccc1)NC(=O)[C@H](CC=C)CC(=O)NCCO	/	/	.	/	/	/
CC(=O)c1sc(NC(=O)C2(F)C(F)(F)C(F)(F)C(F)(F)C(F)(F)C2(F)F)nc1C	.	.	.	.	.	8.3µM
CN(C)C(=O)COc1ccc2ccc(=O)oc2c1	.	.	.	.	.	.
COc1ccc(/C=N/NC(=O)c2ccncc2)cc1Cn1nc([N+](=O)[O-])c(Br)c1C	.	/	.	4.15µM	.	?
Cc1ccccc1C(=O)N1CCc2cc(-c3csc(NC(=O)CN4CCCC4)n3)ccc21	.	.	.	.	.	4.15µM
Nc1ccccc1C(=O)NNC1=C(C(=O)C(F)(F)F)CCC1	95	.	.	.	46	?
Cc1ccc2cc3c(NC(=O)c4ccco4)nn(C)c3nc2c1	.	.	.	8.3µM	.	?
CCOc1ccc(NC(=O)CN2CCN(CC(=O)Nc3ccc(N(C)C)cc3)CC2)cc1	81	.	.	.	25	.
CCC(=O)Oc1ccc(C2NC(=O)c3ccccc3O2)cc1OC (centres undefined)	.	.	.	?	.	.
Cc1[nH]c(=O)n(C(C)(C)C)c(=O)c1Cl	.	/	/	/	.	/
O=C(N/C(=C\c1ccco1)C(=O)N1CCCC(CO)C1)c1ccccc1 (centres undefined)	.	.	.	.	.	.
COc1ccc(-c2ccnc3c(C(=O)O)cnn23)cc1	.	/	.	.	.	.
O=C(CN1CCCCC1)Nc1nc(-c2ccccc2)cs1	35.0	.	.	.	34.6	/
CCOC(=O)/C=C/C(=O)Nc1cccc([N+](=O)[O-])c1	.	.	.	.	37.5	.
Cc1cccc2cc(C(c3nnnn3CC3CCCO3)N3CCCC4(CCCCC4)C3)c(=O)[nH]c12 (centres undefined)	.	.	.	/	.	?
COc1cc(C)ccc1OCc1cc(C(=O)N2C[C@H]3CC[C@H]2C3)no1	.	.	?	.	21	.
COC(=O)C(C)NC(=O)CNS(=O)(=O)c1ccc(F)cc1 (centres undefined)	.	/	.	.	.	?
O=C(Nc1ccccc1N1CCN(C(=O)c2ccc(Cl)cc2)CC1)c1cc(Br)ccc1Cl	.	?	.	4.7µM	.	6.6µM
Cc1cccc(C)c1OCc1cc(C(=O)N(C)Cc2nc3ccccc3[nH]2)no1	.	.	.	.	.	.
O=C(O)CSc1nnc(-c2cccc(S(=O)(=O)N3CCOCC3)c2)n1-c1cccc(Cl)c1	.	.	.	.	.	.
C=CCN1C(=O)/C(=C\c2cccc(OC(=O)c3ccco3)c2)SC1=S	.	.	.	.	.	.
O=C(CCCN1CCC(n2c(=O)[nH]c3ccccc32)CC1)c1ccc(F)cc1	/	/	/	10.4µM	/	0.809µM
CCOC(=O)N1CCN(C(=O)C2CC(=O)N(c3ccc(OC)cc3)C2c2ccc(OC)cc2)CC1 (centres undefined)	.	.	.	?	.	9.3µM
O=C(CSc1nc2ccccc2c(=O)n1-c1ccc(F)cc1)Nc1ccc(N2CCOCC2)cc1	.	.	.	?	.	.
CCOC(=O)c1c(NC(=O)c2cc(CC(C)C)on2)sc(C(C)=O)c1C	.	.	.	.	.	.
SMILES	Shiga toxin inh	NS1 function inh	SARS PLpro yeast	Pf growth 96h	Cycloheximide cs	Pf growth 48h
COc1cc(SC)ccc1C(=O)OCC(=O)NC1CCCCC1	.	/	.	.	60	.
Cc1ccc(C(=O)n2cnc3ccccc32)cc1C	.	.	.	.	.	.
Cn1nc(C(F)(F)F)c2cc(C(=O)O)sc21	.	/	.	.	.	.
COc1cc2ccccc2cc1C(=O)Nc1nnc(-c2ccncc2)o1	.	.	.	.	.	.
COc1ccccc1Nc1ccc(Nc2ccccc2OC)nn1	175.0	.	.	?	29.2	.
O=C(NCC1CC1)Nc1ccc(Cl)cc1	70	.	.	.	32	.
O=C1c2ccccc2C(=O)c2c1cccc2N(CCO)CCO	.	.	.	.	.	.
CN(CC(=O)Nc1ccccc1Br)C(=O)c1ccc2c(=O)n3c(nc2c1)CCC3	/	/	.	.	/	.
COc1cc(/C=N/NC(=O)NC23CC4CC(CC(C4)C2)C3)ccc1O	37.2	.	.	?	.	?
CCCCc1cc(=O)oc2cc(OCc3nn[nH]n3)ccc12	.	.	.	.	.	?
O=C(Nc1ccccc1)Nc1ccc(Cl)c(S(=O)(=O)N2CCOCC2)c1	.	/	.	?	.	9.3µM
Cc1ccc(S(=O)(=O)Nc2n[nH]nc2C(=O)NC2CCCCC2)cc1	.	/	.	.	.	.
CCOC(=O)Cc1csc(N/N=C\c2ccccc2OC)n1	50	.	.	.	24	.
CCOc1cc(C(=O)Nc2ccc(C)cc2C)ccc1OCC(=O)N1CCCCC1	.	.	.	?	.	?
COc1ccc(/C=N/NC(=O)c2sccc2OCc2ccc(F)cc2)cc1OC	.	.	.	12µM	.	?
NC(=O)c1ccc(NS(=O)(=O)c2ccc(Br)s2)cc1	/	/	.	.	/	.
CNC(=O)c1sc(N2N=C3/C(=C/c4ccccc4)CCCC3C2c2ccccc2)nc1C (centres undefined)	.	.	.	3.3µM	.	?
COc1cccc(C(=O)Nc2cccc(-c3ccccc3)c2)c1	77.5	.	.	.	41.8	.
COc1ccc(-n2c(-c3ccc(Cl)cc3)c[n+]3c2CCc2ccccc2-3)cc1	.	/	.	?	.	1.9µM
COc1ccccc1NC(=O)CCCCCN1C(=O)c2cccc([N+](=O)[O-])c2C1=O	.	.	.	.	.	.
N#C/C(=C/c1ccc(N2CCCCC2)cc1)c1cccc(F)c1	.	.	.	.	36	.
O=C(Nc1ccc(NC(=O)c2cc([N+](=O)[O-])ccc2N2CCOCC2)cc1)c1cccs1	.	/	.	.	.	.[5.75 µM]
Cc1ccc(NC=C(S(=O)(=O)c2ccccc2)S(=O)(=O)c2ccccc2)cc1	.	.	.	.	.	?
COc1cccc(C(=O)NC2=NCCS2)c1OC	63	.	.	?	31	.
Cn1c(=O)c2c(nc(SCC(=O)c3ccccc3F)n2C)n(C)c1=O	.	.	.	1.9µM	.	.
SMILES	Shiga toxin inh	NS1 function inh	SARS PLpro yeast	Pf growth 96h	Cycloheximide cs	Pf growth 48h
Cc1csc(Nc2cccc3ccccc23)n1	.	/	.	.	21	.
COc1ccccc1/C=C(/NC(=O)c1ccc(Cl)cc1Cl)C(=O)O	.	.	.	8.3µM	.	.
O=C(c1cccc([N+](=O)[O-])c1)N1CCN(C/C=C/c2ccccc2)CC1	.	.	.	?	.	?
COc1ccc(COC(=O)c2cccc(S(=O)(=O)N3CCCC3)c2)cc1F	.	.	.	12µM	.	?
CCOC(=O)c1ccc2c(c1)nc(SCC(=O)c1ccco1)n2CC	.	.	.	.	.	?
Cc1ccc(-c2csc(NC(=O)c3ccc(S(=O)(=O)N4CCc5ccccc54)cc3)n2)cc1	.	.	.	13.1µM	.	10.4µM
CC(C)CCNC(=O)c1onc(CSc2ccc(Cl)cc2)c1C(=O)NCCC(C)C	.	.	.	?	.	?
Cc1nc2sc3c(c2c(=O)o1)CCC3	.	.	.	?	.	.
